From PubChem
Rows were chosen to be rich in hits. Some 6.3% of all compounds tested hit in one or more screens of this group.
tim23-1 inh: inhibits growth of tim23-1 mutant yeast. S. cerevisiae tim23-1 growth, BacTiter-Glo luminescence, 24 h. 1.3% of 330,000 active. inhibition, % at 20 µM;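 active means growth inhibition of the mutant yeast at or above 50%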;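 further: temperature-sensitive mutant grown at 25 °C; plate controls were DMSO-treated mutant yeast for no effect and medium wells lacking yeast for full effect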
Mdm2-MdmX inh: disrupts the human Mdm2-MdmX interaction. AID 485346. inhibition, % at 8 µM. 3% of 330,000 active. SaOS-2 split-luciferase Mdm2/MdmX complementation, luminescence. O15151+Q00987;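 active means inhibition of at least 50% at 8 µM in the primary screen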
Target sequence (O15151 whole entry, looked up): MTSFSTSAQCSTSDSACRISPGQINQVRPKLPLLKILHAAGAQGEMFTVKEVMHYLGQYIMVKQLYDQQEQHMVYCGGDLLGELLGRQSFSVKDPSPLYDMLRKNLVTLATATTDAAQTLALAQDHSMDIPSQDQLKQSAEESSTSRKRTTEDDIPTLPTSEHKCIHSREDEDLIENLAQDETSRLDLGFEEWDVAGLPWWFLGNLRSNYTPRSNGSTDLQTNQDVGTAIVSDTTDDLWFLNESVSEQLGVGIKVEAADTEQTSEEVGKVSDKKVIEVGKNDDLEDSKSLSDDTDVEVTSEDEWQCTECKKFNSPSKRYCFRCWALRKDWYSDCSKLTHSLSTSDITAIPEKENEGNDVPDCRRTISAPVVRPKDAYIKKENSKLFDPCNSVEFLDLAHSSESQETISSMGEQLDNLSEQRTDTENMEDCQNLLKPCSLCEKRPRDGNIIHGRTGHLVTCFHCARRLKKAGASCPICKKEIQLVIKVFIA
Target sequence (Q00987 whole entry, looked up): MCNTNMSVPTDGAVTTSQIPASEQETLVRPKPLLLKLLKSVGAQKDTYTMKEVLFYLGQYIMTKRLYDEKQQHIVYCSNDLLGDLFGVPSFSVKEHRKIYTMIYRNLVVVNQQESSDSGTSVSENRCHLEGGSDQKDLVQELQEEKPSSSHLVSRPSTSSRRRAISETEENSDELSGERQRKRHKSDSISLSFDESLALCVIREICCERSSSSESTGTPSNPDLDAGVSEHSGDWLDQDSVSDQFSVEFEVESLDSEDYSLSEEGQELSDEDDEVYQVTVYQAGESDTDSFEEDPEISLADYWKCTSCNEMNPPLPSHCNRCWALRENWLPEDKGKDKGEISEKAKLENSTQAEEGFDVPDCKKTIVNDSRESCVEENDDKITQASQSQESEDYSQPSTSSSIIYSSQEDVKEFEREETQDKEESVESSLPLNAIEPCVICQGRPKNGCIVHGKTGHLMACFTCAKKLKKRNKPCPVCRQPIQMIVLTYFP
TIM10 inh: TIM10 yeast growth inhibition | AID 463195 | inhibition, % at 10 µM | 1.4% of 330,000 active | S. cerevisiae TIM10 strain growth, BacTiter-Glo luminescence, 24 h;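 active means inhibition of 40% or more at the single tested concentration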;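 further: wild-type TIM10 isogenic control strain grown at permissive 25 °C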
tim10-1 inh: inhibits growth of tim10-1 mutant yeast; S. cerevisiae tim10-1 ts strain growth, BacTiter-Glo, 24 h; inhibition, % at 20 µM; 2.2% of 330,000 active;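 active means inhibition of at least 40%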;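 further: mutant grown at 25 °C; 0% = DMSO wells with yeast and 100% = wells holding no yeast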
MPTP block: inhibitors of mitochondrial permeability transition pore | isolated mouse mitochondria, Ca2+ swelling absorbance, 30 min | inhibition, % at 10 µM | 1.4% of 360,000 active;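 active means inhibition of 50% or more, scaled per plate between neutral and stimulator controls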;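 further: 0% = DMSO wells given calcium and 100% = 1 mM EGTA wells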
Mdm2-MdmX conf: human Mdm2/MdmX binding inhibition, confirmed; shares compounds with Mdm2-MdmX inh; luminescent assay; inhibition, % at 8 µM; 55% of 10,000 active; in the data active means inhibition above about 40%
FLuc counter: counter-screen for Mdm2/MdmX inhibitors: full-length luciferase; shares compounds with Mdm2-MdmX inh; SaOS-2 full-length luciferase counterscreen, luminescence; inhibition, % at 8 µM; 77% of 6,200 active; AID 504607;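 active means mean inhibition at 8 µM reaching about 37%, which flags the compound as non-specific, limit read from the data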;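 further: p53-null SaOS-2 cells with luciferase driven by a doxycycline-inducible promoter; compound on cells about two nights before reading with doxycycline added after day one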
An asterisk follows results filed as active; x = no result shown.

SMILES | tim23-1 inh | Mdm2-MdmX inh | TIM10 inh | tim10-1 inh | MPTP block | Mdm2-MdmX conf | FLuc counter
NC(N)=N/N=C/c1cn(-c2ccccc2)nc1-c1cccs1 | -34 | 99* | 16 | -61 | 49 | 94* | 57*
O=[N+]([O-])c1ccc(NC2CCN(Cc3ccccc3)CC2)c2ccncc12 | -1 | 64* | -3 | 19 | 1 | 36 | x
O=C(Nc1ccc(C(=O)O)cc1)Oc1ccc(N(CCCl)CCCl)cc1 | x | x | x | x | 0 | x | x
CCn1c(O)c(N=Nc2ccc(S(=O)(=O)N3CCOCC3)cc2)c(=O)n(CC)c1=S | 32 | 58* | 1 | 11 | 4 | 21 | x
Cc1ccc(S(=O)(=O)N2Cc3cc(-c4ccccc4)ccc3-n3nncc3C2)cc1 | x | x | x | x | -1 | x | x
CCC(c1nnnn1Cc1ccccc1)N1CCC2(CC1)C(=O)NCN2c1ccccc1 (stereo unspecified) | x | x | x | x | 0 | x | x
N[C@@H](Cc1c[nH]c2ccccc12)c1nnc(SCc2ccc(F)cc2)o1 | x | x | x | x | -1 | x | x
Cc1ncoc1C(=O)NCC1=C(c2ccc(S(C)(=O)=O)cc2)C[C@@H]2CC[C@H]1N2Cc1ccco1 | x | x | x | x | -1 | x | x
O=[N+]([O-])c1ccc(NC2CCCC2)c2ccncc12 | 3 | 44 | 23 | 21 | 2 | x | x
COC(=O)C1=C(c2ccccc2OCc2ccccc2)C[C@@H]2CC[C@H]1N2C(=O)NCc1ccc(N(C)C)cc1 | 33 | 62* | 8 | 24 | 0 | 1 | x
C[C@@H]1C[C@H]2OC(=O)C3(CO3)[C@H]2[C@H](O)[C@]2(C)C(=O)C3OC3[C@@H]12 (stereo partly specified) | 5 | 51* | -5 | -8 | x | 36 | 21
O=C(NCP(=O)(Oc1ccccc1)Oc1ccccc1)OCc1ccccc1 | x | x | x | x | 0 | x | x
C[CH2][Hg][S]c1ccccc1C(=O)O | 35 | 100* | 31 | -24 | 2 | 100* | 52*
O=C1CN=C(c2ccc(Br)cc2)c2oc3ccccc3c2N1 | 2 | 58* | 9 | 14 | 2 | 22 | x
C[C@]12CC[C@H](O)CC1=CCC1C2CC[C@]2(C)C(=O)[C@H](Br)CC12 (stereo partly specified) | -38 | 50* | -18 | -32 | 1 | -10 | x
CC(=O)OC1C(=O)OCC23CCC4(C)OC4C2OC2CC(OC(=O)C=CC=CC(=O)OCCC1C)C3(C)C21CO1 (stereo unspecified) | x | x | x | x | -2 | x | x
O=C([O-])c1ccc(-[n+]2c(-c3ccccc3)cc(-c3ccccc3)cc2-c2ccccc2)cc1 | 4 | 2 | 2 | 1 | 18 | x | x
Cc1cc(C)cc(N2C(=O)NC(=O)/C(=C\c3cccn3-c3ccc(Cl)cc3)C2=O)c1 | -3 | 69* | 2 | -43 | 4 | 56* | 79*
COc1cc(C)c(CNCCc2c[nH]c3ccccc23)cc1C | 6 | 64* | 15 | 24 | 3 | 33 | x
O=[N+]([O-])c1ccccc1-c1cc(-c2ccccc2)cc(-c2ccccc2)[n+]1Cc1ccccc1Cl | 11 | 88* | 17 | 30 | x | 69* | 22
COc1ccc(-[n+]2c(-c3ccccc3)cc(-c3ccccc3)cc2-c2ccccc2)cc1 | 11 | 87* | 25 | 22 | x | 88* | 14
COc1cccc(NP(=O)(Oc2ccc(Cl)cc2)Oc2ccc(Cl)cc2)c1 | 16 | 49 | 23 | 12 | 48 | x | x
Cc1ccccc1-c1ccc2c(c1)CNCc1cnnn1-2 | x | x | x | x | 0 | x | x
COc1ccccc1OP(=O)(Nc1cccnc1)Oc1ccccc1OC | 17 | 51* | 17 | 21 | 1 | 48* | 74*
C[C@@H]1O[C@@H](O[C@@H]2C=C3CC[C@@H]4C(CC[C@]5(C)[C@@H](c6ccc(=O)oc6)CC[C@]45O)[C@@]3(C)CC2)[C@H](O)[C@H](O)[C@H]1O (stereo partly specified) | -3 | 87* | 14 | -6 | -1 | 70* | 17
SMILES | tim23-1 inh | Mdm2-MdmX inh | TIM10 inh | tim10-1 inh | MPTP block | Mdm2-MdmX conf | FLuc counter
O=[N+]([O-])c1ccc(-[n+]2c(-c3ccccc3)cc(-c3ccccc3)cc2-c2ccccc2)cc1 | 18 | 15 | 31 | 25 | 0 | x | x
CC(=O)OC1CC(OC2C(O)CC(OC3C(O)CC(OC4CCC5(C)C(CCC6C5CCC5(C)C(C7=CC(=O)OC7)CCC65O)C4)OC3C)OC2C)OC(C)C1OC1OC(CO)C(O)C(O)C1O (stereo unspecified) | x | x | x | x | -1 | x | x
O=C1CC2OCC=C3CN4CCC56c7ccccc7N1C5C2C3CC46O (stereo unspecified) | x | x | x | x | -2 | x | x
O=S(=O)(c1cc(Cl)cc(Cl)c1)N1Cc2cc(N3CCOCC3)ccc2-n2nncc2C1 | x | x | x | x | -1 | x | x
O=C1NCN(c2ccccc2)C12CCN(C(c1cc3ccccc3o1)c1nnnn1C1CCCCC1)CC2 (stereo unspecified) | x | x | x | x | 5 | x | x
c1ccc2c(N3CCNCC3)nsc2c1 | 10 | 53* | -3 | 14 | 14 | 64* | 30
CC1=NCCc2c1[nH]c1cc(O)ccc21 | 12 | 3 | 0 | 4 | -2 | x | x
CC[C@@]1(O)C(=O)OCc2c1cc1n(c2=O)Cc2cc3c(NC(=O)CN)cccc3nc2-1 | 5 | 84* | 3 | 0 | -2 | 79* | 57*
O=[N+]([O-])c1cc(F)c(N2CCCCCC2)cc1N1CCNCC1 | 24 | 52* | 21 | 22 | -1 | 27 | x
C=C1C(=O)O[C@@H]2C[C@@H](C)[C@@H]3C=CC(=O)[C@@]3(C)[C@@H](O)[C@H]12 | 11 | 95* | 17 | 16 | -2 | 99* | 51*
CCCCCCC(=O)N/N=C/c1c(O)n(C2CC2)c(=S)[nH]c1=O | 5 | 5 | -6 | 2 | -3 | x | x
CC(C)c1ccc(N2C(=O)NC(=O)/C(=C\C=C\c3ccco3)C2=O)cc1 | 1 | 56* | -4 | -15 | x | 22 | x
O=C(N/N=C/c1c(O)n(CCc2ccccc2)c(=O)[nH]c1=O)c1ccccc1O | 1 | -2 | -13 | 3 | 0 | x | x
O=c1[nH]c(=O)n(-c2ccccc2)c(O)c1/C=C1/C(c2ccccc2)=Nc2ccccc21 | 0 | 61* | -12 | -38 | 1 | 62* | 75*
O=C1C=CC(=O)C2C1C1(Cl)C(Cl)=C(Cl)C2(Cl)C1(Cl)Cl (stereo unspecified) | x | x | x | x | 2 | x | x
COC(=O)C1=C(c2ccc(F)cc2OCc2ccccc2)C[C@@H]2CC[C@H]1N2C(=O)NCc1ccc(N(C)C)cc1 | 30 | 45 | 24 | 24 | 0 | x | x
